sEH inhibitor: blocks human soluble epoxide hydrolase activity; P34913; recombinant human sEH enzymatic activity assay; inhibition, % at 2 µM; actives 0.34% (n = 91,000); AID 707; in the data active = inhibition above about 80%
CYP2C19 activ: activators of human cytochrome P450 2C19; activation factor at 5 µM; recombinant CYP2C19, luciferin-H EGE luminescence; hits give high values; 0 = fully inhibited enzyme, 1 = untreated enzyme; AID 1025; 96,000 tested, under 10 active;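 active = activation factor of at least 2 at 5 µM in the primary screen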
CYP2C19 inh: inhibitors of human CYP2C19 | P33261 | CYP2C19 Supersomes, luciferin-H EGE luminescence, 30 min | inhibition, % at 5 µM | actives 21% (n = 96,000);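 active = CYP2C19 inhibition above a set limit at 5 µM in the primary screen, cut at about 50% in these data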
sEH activator: soluble epoxide hydrolase (human) activation; AID 717; actives 0.04% (n = 91,000); purified human sEH enzymatic activity, activator screen; activation, % at 2 µM; in the data active = activation above about 37%
CYP2C9 act: increases human cytochrome P450 2C9 activity; AID 1024; P11712; activation factor at 5 µM; recombinant CYP2C9, luciferin-H conversion, luminescence; hits give high values; factor 1 = untreated enzyme, 0 = blocked; actives 1.4% (n = 96,000);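 active = activation factor of 2 or more for CYP2C9 at a 5 µM dose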
Target sequence (P11712 whole entry, looked up): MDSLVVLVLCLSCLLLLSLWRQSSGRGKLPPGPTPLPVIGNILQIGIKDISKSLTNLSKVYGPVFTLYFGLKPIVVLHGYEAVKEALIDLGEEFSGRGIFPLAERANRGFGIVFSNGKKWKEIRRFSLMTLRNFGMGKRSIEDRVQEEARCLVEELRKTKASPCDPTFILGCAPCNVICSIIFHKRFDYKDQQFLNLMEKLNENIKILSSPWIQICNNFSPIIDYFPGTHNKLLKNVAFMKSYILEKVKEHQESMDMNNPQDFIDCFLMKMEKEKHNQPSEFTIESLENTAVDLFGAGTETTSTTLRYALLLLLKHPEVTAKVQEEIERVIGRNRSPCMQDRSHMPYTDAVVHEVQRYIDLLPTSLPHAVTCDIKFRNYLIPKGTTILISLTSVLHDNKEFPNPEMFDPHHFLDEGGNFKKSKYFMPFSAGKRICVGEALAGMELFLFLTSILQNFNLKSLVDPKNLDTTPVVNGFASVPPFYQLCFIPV
CYP2C9 inh: inhibitors of human CYP2C9 | P11712 | actives 20% (n = 96,000) | inhibition, % at 5 µM | AID 777 | CYP2C9 Supersomes, luciferin-H conversion, luminescence;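 active = blocking of liver enzyme CYP2C9 beyond about 50% at 5 µM, limit read from the data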
Numbers stand for hits; n = inactive; x = no result given. Sampled rows, rich in hits. Any-hit rate of the full collection: about 27%.

SMILES	sEH inhibitor	CYP2C19 activ	CYP2C19 inh	sEH activator	CYP2C9 act	CYP2C9 inh
Cc1ncsc1CCSc1n[nH]c(=O)n1-c1ccccc1	n	n	n	n	n	n
Cc1ccc2nc3c(cc(C#N)c(=O)n3CC3CCCO3)c(=O)n2c1 (stereo unspecified)	x	n	n	x	n	n
O=C(NCc1ccccc1)c1ccc(-c2ccc(F)cc2)o1	n	n	55	n	n	56
CCCc1[nH]nc2c1C(c1ccc(O)cc1OCC)C(C#N)=C(N)O2 (stereo unspecified)	n	n	76	n	n	53
COc1ccccc1N(CC(=O)NCc1ccccn1)S(C)(=O)=O	n	n	n	n	n	n
Cc1c(OCc2ccccc2)c(=O)ccn1Cc1ccccc1	n	n	68	n	n	n
Cc1ccc(C(=O)O/N=C\c2ccc(N3CCCCC3)c([N+](=O)[O-])c2)cc1	n	n	n	n	n	61
CCOC(=O)c1c(C)[nH]c(C(=O)CSc2nnc(CC(C)c3ccccc3)o2)c1C (stereo unspecified)	x	n	n	x	n	70.9
C/C(Cl)=C/CSc1nnc2n(N)c(=O)c3ccccc3n12	n	n	n	n	n	n
O=C(CSc1nnc(-c2ccc(S(=O)(=O)N3CCCC3)cc2)o1)NCc1ccccc1	n	x	x	n	x	x
Cc1ccc2c(C)c(C(=O)Nc3cccnc3)oc2c1	n	n	n	n	n	52.5
O=C(Cc1ccc(S(=O)(=O)N2CCCC2)s1)Nc1nc2c(s1)CCCC2	n	n	n	n	n	n
COc1ccc(C(=O)c2ccc(OC)c(N)c2)cc1N	n	n	n	n	2.6	n
O=C1C2CC=CCC2C(=O)N1c1n[nH]c(-c2ccccc2)n1 (stereo unspecified)	n	n	80	n	n	92
CCCc1[nH]nc2c1C(c1ccc(OC)cc1OC)C(C#N)=C(N)O2 (stereo unspecified)	n	n	n	n	n	n
COC(=O)c1sccc1NS(=O)(=O)c1ccc(OC)cc1	x	n	n	x	n	n
O=C(Cc1cccs1)Nc1ccccc1NC(=O)Cc1cccs1	x	n	51	x	n	n
Cc1ccc(NC(=O)c2ccc(-c3nn(C)c(=O)c4ccccc34)cc2)cc1	n	n	n	n	n	57
COc1ccc(CCNS(=O)(=O)c2ccccc2)cc1OC	n	n	n	n	n	n
CCc1nc(SCC(=O)c2cc(C)ccc2C)n[nH]1	n	n	n	n	n	n
CCn1c(SCC(=O)N2CCCc3ccccc32)nc2ccccc2c1=O	n	n	69	n	n	97
Cc1sc2nc(CSc3nc4ccccc4c(=O)n3CCCN3CCOCC3)[nH]c(=O)c2c1C	x	n	71.1	x	n	70.1
CCn1c(=N)c(C(=O)OC)cc2c(=O)n3ccccc3nc21	x	n	62.9	x	n	n
CC(C)CC(=O)c1c[nH]c(C(=O)NCCc2ccccn2)c1	x	n	n	x	n	n
CCC(CC)C(=O)NCCc1cc2ccc(C)c(C)c2[nH]c1=O	x	n	n	x	n	n
SMILES	sEH inhibitor	CYP2C19 activ	CYP2C19 inh	sEH activator	CYP2C9 act	CYP2C9 inh
CC(=O)c1c(C)n([O-])c2cc(C)ccc2[n+]1=O	n	n	n	n	n	n
Cc1cccc(OCC(=O)Nc2cc(C)ccc2O)c1	n	n	60	n	n	n
O=C1c2ccccc2C(Nc2cccnc2)N1Cc1ccccc1 (stereo unspecified)	x	n	n	x	n	n
COc1ccccc1Nc1nc(N)nc(CSc2nc(C)cc(C)n2)n1	n	n	n	n	n	n
Cc1nn(-c2ccccc2)c(C)c1NC(=O)COc1ccc2ccccc2c1	n	n	74.4	n	n	n
Cc1c(C(=O)Nc2ccccn2)oc2ccccc12	x	n	n	x	n	n
Cc1ccc(NC(=O)C2C3C=CC4(CN(Cc5cccnc5)C(=O)C24)O3)cc1F (stereo unspecified)	x	n	58.2	x	n	n
Fc1ccccc1N1CCN(CCCNc2ccc3nncn3n2)CC1	x	n	n	x	n	n
CCOC(=O)c1sc(NC(=O)c2ccc(C)s2)cc1C	87	n	n	n	n	n
CCCC(=O)n1nc(-c2ccco2)nc1SCc1ccccc1	x	n	n	x	n	n
CSc1cccc(NC(=O)CN(C)S(=O)(=O)c2ccc(F)cc2)c1	n	n	62.7	n	n	n
Cc1cccc(-n2nnc(C(=O)NCc3ccccn3)c2N)c1	n	n	n	n	n	n
O=C(NC1CC2CCCC(C1)N2S(=O)(=O)c1ccccc1)c1ccco1 (stereo unspecified)	n	n	n	n	n	n
O=C(CSc1nc2ccccc2o1)NCc1ccc2c(c1)OCO2	n	n	100	n	n	95
COc1ccc(F)cc1CN1CCN(c2cc(C)nc3c4c(C)cc(C)nc4nn23)CC1	x	n	n	x	n	n
Cc1noc(C)c1C(=O)NCCC1=CCCCC1	n	n	n	n	n	n
O=C(Nc1ccc(Cl)cc1)N1CCC(c2nc(-c3ccccc3Cl)no2)CC1	88	n	n	n	n	n
Nc1nc(SCc2nnc(SCC(=O)O)n2-c2ccccc2)nc2sc3c(c12)CCCC3	n	n	n	n	n	n
CCOC(=O)c1c(C)oc2c1c(C(c1ccncc1)N1CCOCC1)c(O)c1ccccc12 (stereo unspecified)	n	n	98	n	n	97
Cn1c(=O)cc(OCCCC(=O)Nc2ccc3c(c2)OCCO3)c2ccccc21	n	x	x	n	x	x
CS(=O)(=O)N(CC(=O)Nc1ccc2c(c1)OCCO2)c1ccc2c(c1)OCO2	n	n	88	n	n	58
CCCCC(=O)Nc1sc2c(c1C(=O)OCC)CCC(C=O)=C2Cl	n	n	n	n	n	n
CCCC1CC(c2csc(N)n2)CCO1 (stereo unspecified)	n	n	80.1	n	n	75.7
O=C(CSc1n[nH]c(-c2ccncc2)n1)NC1CCS(=O)(=O)C1 (stereo unspecified)	n	n	n	n	n	72.2
COc1ccc(C2(O)CC3CCC(C2)N3c2nc(C)cc(C)c2C#N)cc1 (stereo unspecified)	n	n	n	n	n	59
Cc1ccc(-c2nn(-c3ccccc3)cc2/C=N/NC(=O)c2ccc(Br)o2)cc1	n	n	n	n	n	52
COc1ccc(C(c2c[nH]c3ccccc23)c2c[nH]c3ccccc23)cc1O	n	n	95	n	n	100
N#C/C(=C\c1cccc(Cl)c1)c1n[nH]c(Cn2cncn2)n1	n	n	n	n	n	51.5
O=C(Nc1ccccc1C1CC1)c1cccs1	n	n	n	n	n	n
CCOc1ccc(C2C(C(=O)c3ccco3)=C(O)C(=O)N2CCCn2ccnc2)cc1 (stereo unspecified)	n	n	n	n	n	n
